Results reported in ChEMBL document CHEMBL3988442, “University of Dundee, Small-Polar-MMV Screening Library” (2021).
Among all 48,000 compounds or so, about 13,000 (27%) showed an effect of 50% or more. Some of the results follow.

test system: Wolbachia pipientis; test: Anti-Wolbachia Cell-Based Screen; type: functional; parameters: scale not given: in the data most compounds retested in dose-response had high values; conditions: 5 µM

Compound | Percent Effect [%]
CCn1ncnc1CN1CCc2[nH]cnc2C1Cc1ccccc1 (centres undefined) | -1.907
Cc1ccc(-c2nc(CN3CCOC(Cn4cccn4)C3)co2)cc1 (centres undefined) | 108.6
COCCCNc1nc(CNC(=O)C2CCC2)cc(-c2ccco2)n1 | 103.2
c1ccc2c(N3CCCC3Cn3cccn3)ncnc2c1 (centres undefined) | -8.877
CCOC(=O)c1nnc2ccccc2c1N1CCOC(C)(C)C1 | 7.014
CCC[C@H]1CN(CCS(C)(=O)=O)C[C@@H]1NC(=O)c1ccccc1F | -18.99
COc1cc(C)c(C(C)NC(=O)c2cccnc2N(C)C)cc1OC (centres undefined) | 0.4558
O=C(NCc1ccccn1)NCC(c1ccco1)N1CCCCC1 (centres undefined) | 12.69
COC(=O)CCNC(=O)c1c[nH]cc1-c1cccc(OC)c1 | 3.352
N#Cc1cccc(OCC(=O)N(Cc2ccsc2)C2CC2)c1 | -11.35
CCc1ncc2c(n1)CN(Cc1nc3c(F)cccc3[nH]1)CC2 | -2.409
O=C(Nc1cc(F)ccc1OCC1CCCO1)N1CCSCC1 (centres undefined) | 95.33
COc1c(NS(=O)(=O)c2ccc(F)c(C)c2)c(C)nn1C | 6.685
CC(C)C1SCC(=O)Nc2c1cnn2-c1ccc(Cl)cc1 (centres undefined) | 114.3
CCN1C(=O)CC[C@@H]2[C@H]1CCN2S(=O)(=O)c1cccs1 | 2.968
Cc1cnn(CC2CCCN2C(=O)c2ccc(F)c(F)c2)c1 (centres undefined) | 123.6
NC1C=C(C(F)(F)F)NC=C1c1ccccc1 (centres undefined) | 86.08
CCC[C@H]1CN(CCS(C)(=O)=O)C[C@@H]1NC(=O)c1cc(CC)on1 | 21.57
CN(C)C(=O)CCCS(=O)(=O)Cc1cc(Cl)c2c(c1)OCO2 | 133.3
CCN(CC)[C@@H]1CN(C(=O)c2ccc(C#N)cc2)[C@@H]2CCCO[C@H]12.O=C(O)C(F)(F)F | -2.681
Cc1nc(C)n(CC2CCCN(CCCc3ccccc3)C2)n1 (centres undefined) | 82.12
O=C(c1cc2c(s1)CCC2)N1CCC(c2cnccn2)CC1 | 151.2
FCCOc1cccc(NCc2c[nH]nc2-c2cccnc2)c1 | -17.01

Compound | Percent Effect [%]
CC(=O)Nc1nc(C(=O)N2CCCCC2Cn2cccn2)cs1 (centres undefined) | 109.7
CC(C)N1CC2(CCC1=O)CCN(C(=O)c1cccc(F)c1F)CC2 | -11.17
O=C(O)C(F)(F)F.O=C(O)C(F)(F)F.c1cc(CN2Cc3nccn3CC(Cn3cncn3)C2)ccn1 (centres undefined) | 106.6
O=C(CN1CCc2c(ncn2C2CC2)C1)NC1CC1 | -2.463
CCN(Cc1ccco1)C(=O)NCC(c1cccs1)N(C)C (centres undefined) | -4.593
O=c1cc(CN(CCO)C2CC2)nc2ccc(Br)cn12 | 3.193
CC(C)N1CCCn2nc(C(=O)NCCc3c[nH]cn3)cc2C1 | -16.95
Cc1noc(C)c1CN1CCOC2(CCCN(c3ncccn3)C2)C1.O=C(O)C(F)(F)F (centres undefined) | 2.072
Cc1cnn(CC2CCCN2C(=O)c2sccc2-n2cnnn2)c1 (centres undefined) | 107.4
CCOC(=O)c1nnc2ccccc2c1N1CCN(C(C)C)CC1 | -0.1532
c1ncn(CC2CCCCN2Cc2noc(C3CC3)n2)n1 (centres undefined) | -14.69
Cc1ccc(-c2cc(N)c(=O)n(CC(=O)NC3CCCCC3)n2)s1 | -5.352
O=C(NCc1ccccc1CN1CCOCC1)Nc1nncs1 | 33.23
Cc1cc(NC(=O)CN2CCN(c3nccs3)C(C)C2)on1 (centres undefined) | 108.7
CCc1nc(C2CCCN(C(=O)C(C)(C)NS(C)(=O)=O)C2)no1 (centres undefined) | 113.6
Cc1cc(O)cc2c(=O)oc(CC(C)O)cc12 (centres undefined) | -7.016
Cc1cc(C2CCC2)nc(N2CCN(Cc3nccn3C)CC2)n1 | -10.5
COc1ccccc1CCNC(=O)CN1CCCC1c1noc(C)n1 (centres undefined) | -5.748
O=C(O)c1ccccc1CN1CCC2(Cc3ccccc3CNC2=O)C1 (centres undefined) | 101.8
COc1ccc(C(=O)N(C)Cc2nnc3ccccn23)c(OC)c1 | -6.181
Fc1cnc(N2C[C@H]3CCC[C@@]3(COc3ccccn3)C2)nc1.O=C(O)C(F)(F)F.O=C(O)C(F)(F)F | -0.7444
O=C(COc1cc(Cl)cc(Cl)c1)NCc1nncn1C1CC1 | 2.768
COC(=O)c1cc(NS(=O)(=O)c2cn(C)cn2)c(F)cc1F | -3.496

Compound | Percent Effect [%]
CCCN1CCN(Cc2cccc(OCC(N)=O)c2)[C@H]2CS(=O)(=O)C[C@H]21 | -4.749
CCn1cc(CN2CCCN(C(=O)c3sccc3C#N)CC2)cn1 | -3.745
O=C(c1c2c(N3CCOCC3)ncnc2n2ccccc12)N1CCCC1 | -0.1651
COc1cccc(C(=O)N2CCc3ncnc(C)c3CC2)c1 | -6.547
CN(C)C(=O)CN1CCCC(CCCc2ccccn2)(C(N)=O)C1 (centres undefined) | 83.83
Cc1ccccc1[C@@H]1CN(Cc2ccc(C(F)(F)F)nc2)C[C@H]1C(=O)O | 28.6
Cc1nnc(CN2CCCC2c2ccc(C(C)(C)C)cc2)o1 (centres undefined) | -26.52
CC(C)NC(=O)N1CCc2ncnc(-c3ccncc3)c2CC1.O=C(O)C(F)(F)F | 129.4
Cc1cc(C)nc(N(C)CCn2ccnc2C)n1 | 70.85
CN(C)S(=O)(=O)c1cccc(CNc2cc(CO)ccc2Cl)c1 | -35.79
COc1ccc(NC(=O)CSc2nc(C)c(C)c(C)c2C#N)cn1 | 14.78
CCOC(=O)CNC(=O)N1CCOC(Cc2ccc(OC)cc2)C1 (centres undefined) | -5.818
O=C(N[C@@H]1CN(Cc2ccccc2)C[C@@H]2CCCO[C@@H]21)C1CC1.O=C(O)C(F)(F)F | -2.249
COC(=O)C(CNC(=O)Nc1cn[nH]c1)Cc1cccc(C)c1 (centres undefined) | -11.43
Oc1ccccc1CN1C[C@H](O)C[C@H]1c1nc(Cc2ccccc2)no1 | 2.62
O=C1CCCN1CC1CCCCN1C(=O)Nc1cccnc1 (centres undefined) | 2.863
CC(C)N1CCC(c2ccnc3c(C(=O)N4CCCC4)ncn23)CC1 | -18.47
CCc1nc(C)ncc1C(=O)N1CCN(CC)c2ccccc21 | -9.426
Cc1ccc(C(C(=O)O)N(C)CCN2CCOCC2)c(F)c1 (centres undefined) | -0.2175
CC(C)(C)n1c(NC(=O)CNC(=O)NC2CC2)nc2ccccc21 | -6.693
Cc1cc(C)n(C2CCCN(C(=O)c3c[nH]c(=O)c(Cl)c3)C2)n1 (centres undefined) | -7.23
Cc1cccc(CN2CCCC2c2cccc(CCC(=O)O)n2)c1 (centres undefined) | 96.42
Cc1[nH]c2c(F)cccc2c1CC(=O)N1CCCC(N)CC1 (centres undefined) | -2.417
